According to PubChem BioAssay (NCI):
This is part of a sample that, as a whole, favours compounds with a hit. Of some 79,000 tested, about 15% had one in any assay. Unmarked numbers belong to inactive results. Active and inactive are the calls of the source. Cut-off read from the data, not from the text of the source: active = growth inhibition above about 70%; inactive = the rest.

Columns and labels:
[1] = NCI Yeast Anticancer Drug Screen. Data for the rad50 strain (AID 155);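 note: 0% = growth of vehicle-only cultures of the same strain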; settings: S. cerevisiae rad50 strain growth inhibition, active compounds read high
Method in brief: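 Relative growth inhibition (compound vs vehicle) was measured in yeast with a defined repair-gene alteration.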

[2] = NCI Yeast Anticancer Drug Screen. Data for the mec2-1 strain (AID 157); settings: S. cerevisiae mec2-1 strain, active compounds read high
Method in brief: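 Strain: mec2-1 (DNA repair/cell cycle alteration). Compound exposure, then growth measured; inhibition expressed relative to vehicle.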

[3] = NCI Yeast Anticancer Drug Screen. Data for the sgs1 mgt1 strain (AID 161);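 note: 0% = growth of cultures given vehicle only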; settings: S. cerevisiae sgs1 mgt1 strain, active compounds read high
Method in brief: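 Read-out: growth inhibition vs vehicle controls. Cells: mutant yeast strain deficient in DNA damage repair.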

[4] = NCI Yeast Anticancer Drug Screen. Data for the cln2 rad14 strain (AID 165);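 note: 0% = growth equal to vehicle treated cultures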; settings: S. cerevisiae cln2 rad14 strain, active compounds read high
Method in brief: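 Compounds are applied to the cln2 rad14 yeast strain, and growth is then compared with that of vehicle-treated cultures to give inhibition.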

[5] = NCI Yeast Anticancer Drug Screen. Data for the bub3 strain (AID 167); settings: S. cerevisiae bub3 mutant strain, active compounds read high
Method in brief: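 Screening used yeast with an engineered genetic alteration affecting cell cycle control. Compound-exposed cultures were compared with vehicle cultures, and reduced growth was taken as inhibition.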

[6] = NCI Yeast Anticancer Drug Screen. Data for the mlh1 rad18 strain (AID 175); settings: S. cerevisiae mlh1 rad18 strain growth inhibition, active compounds read high
Method in brief: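 Read-out is yeast growth inhibition, calculated against vehicle-only controls. The compound was applied to a strain engineered with DNA damage repair alterations.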

[7] = at 5.0 µM (retest, dose inferred, filed as 0.5)
[8] = at 50.0 µM (retest, dose inferred, filed as 5.0)

Row | Structure (SMILES) | growth inhibition [1, 7] | growth inhibition [1, 8] | growth inhibition ([1]; at 50.0 µM) | growth inhibition [2, 7] | growth inhibition [2, 8] | growth inhibition ([2]; at 50.0 µM) | growth inhibition [3, 7] | growth inhibition [3, 8] | growth inhibition ([3]; at 50.0 µM) | growth inhibition [4, 7] | growth inhibition [4, 8] | growth inhibition ([4]; at 50.0 µM) | growth inhibition [5, 7] | growth inhibition [5, 8] | growth inhibition ([5]; at 50.0 µM) | growth inhibition [6, 7] | growth inhibition [6, 8] | growth inhibition ([6]; at 50.0 µM)
1 | CC1=NC2=NC(CCCC(=O)OCc3ccc(Cl)c(Cl)c3)=NC3=CC=CC(=N1)N32 | 9% | 54% | 61.1% | 17% | 52% | 31.1% | 5% | 60% | 67.7% | 6% | 46% | 41% | 1% | 38% | 7.65% | 5% | 58% | 63.1%
2 | C/C(=N\NC(=S)N(C)CCN(C)C(=S)N/N=C(\C)c1ccccn1)c1ccccn1 | -8% | 99% (active) | 97.5% (active) | -5% | 99% (active) | 97.2% (active) | -3% | 99% (active) | 97.8% (active) | 4% | 99% (active) | 95.8% (active) | -10% | 99% (active) | 97% (active) | 20% | 99% (active) | 96.7% (active)
3 | CC(C)(CN1CCCCC1)C(=O)/C=C/c1ccc(Cl)c(Cl)c1 | 60% | 97% (active) | 93.3% (active) | 27% | 98% (active) | 94.7% (active) | 31% | 96% (active) | 93.2% (active) | 28% | 96% (active) | 91.8% (active) | 47% | 96% (active) | 92.9% (active) |  |  | 
4 | O=C(O)CCSSCCCCCS(=O)O | -5% | -4% | 54.9% | 4% | 10% | -1.9% | -1% | 0% | 7.95% | -10% | -22% | 1% | -3% | 9% | 13% | 0% | 9% | 13%
5 | Cn1cc(NC(=O)c2cc(NC(=O)CCCCCCCC(=O)Nc3cc(C(=O)Nc4cc(C(=O)NCCC(=N)N)n(C)c4)n(C)c3)cn2C)cc1C(=O)NCCC(=N)N | 82% (active) | 96% (active) | 86.8% (active) | 84% (active) | 98% (active) | 89.8% (active) | 73% (active) | 98% (active) | 90.2% (active) | 28% | 91% (active) | 82% (active) | 88% (active) | 98% (active) | 88.2% (active) | 85% (active) | 98% (active) | 88.8% (active)
6 | O=[N+]([O-])c1ccc(N=Nc2ccc(O)cc2O)cc1 | 48% | 97% (active) | 98.5% (active) | 24% | 98% (active) | 98.9% (active) | 36% | 98% (active) | 98.3% (active) | -1% | 97% (active) | 90.4% (active) | 45% | 97% (active) | 98.9% (active) |  |  | 
7 | CCOC(=O)c1cc2c(nc1N)/C(=C/c1ccccc1)CCCC2 | 39% | 95% (active) | -24.4% | 31% | 96% (active) | -34.6% | 34% | 96% (active) | -29.2% | 19% | 80% (active) | -15.4% | 42% | 97% (active) | -11.4% | 37% | 95% (active) | -21.1%
8 | CN1c2ccccc2C(C)(C)C12C=Cc1cc(O)ccc1O2 (configuration not stated) | 20% | 31% | 70.8% (active) | 9% | 10% | 47.6% | 8% | 38% | 61.9% | 14% | 23% | 35.6% | -4% | 51% | 52.4% | -15% | 33% | 54.1%
9 | CC1CC[N-]CC1.CC1CC[N-]CC1.CC1CC[N-]CC1.CC1CC[N-]CC1.CS(C)=O.CS(C)=O.[Cl-].[Cl-].[Cl-].[Cl-].[Pt+4].[Rh+3] | 65% | 96% (active) | 95.5% (active) | 58% | 98% (active) | 96.8% (active) | 66% | 98% (active) | 96.3% (active) | 44% | 97% (active) | 89.3% (active) | 52% | 96% (active) | 97.9% (active) |  |  | 
10 | COC(=O)c1ccccc1C#Cc1ccccc1C(=O)OC | -1% | -1% | 66.8% | -2% | 2% | 54.3% | -2% | 1% | 89% (active) | -2% | -7% | 12.9% | 3% | 4% | 83.5% (active) |  |  | 
11 | O=C(CN(Cc1ccccc1)Cc1ccccc1)c1ccccc1 | -2% | 31% | 19.6% | 1% | 34% | -1.8% | -2% | 33% | 16.9% | 3% | 45% | 1.75% | 4% | 89% (active) | 79.7% (active) | -1% | 57% | 15.4%
12 | O=C1Sc2sc(=S)sc2SC1c1ccccc1 (configuration not stated) | -4% | 87% (active) | 40.5% | -1% | 91% (active) | 36.5% | 5% | 98% (active) | 82.2% (active) | -1% | 79% (active) | 58.1% | -4% | 95% (active) | 32.6% |  |  | 
13 | COc1ccc(/C=C2\CCC(CN(C)C)C2=O)cc1 (configuration not stated) | 19% | 89% (active) | 93.8% (active) | 19% | 99% (active) | 93.3% (active) | 33% | 99% (active) | 93.2% (active) | 27% | 48% | 91.8% (active) | 36% | 99% (active) | 92.6% (active) | 24% | 98% (active) | 88.8% (active)
14 | COc1cc(C2c3cc4c(cc3[C@@H](Nc3ccc5c(c3)OCCO5)C3COC(=O)[C@H]23)OCO4)cc(OC)c1O (some centres not stated) | 96% (active) | 93% (active) | 85.2% (active) | 97% (active) | 94% (active) | 91.2% (active) | 99% (active) | 99% (active) | 87.3% (active) | 98% (active) | 99% (active) | 85.8% (active) | 98% (active) | 99% (active) | 87.2% (active) | 95% (active) | 90% (active) | 88.8% (active)
15 | O=Nc1c(-c2cccc([N+](=O)[O-])c2)nc2cnccn12 | 39% | 99% (active) | 97.7% (active) | 24% | 99% (active) | 98.5% (active) | 54% | 99% (active) | 95.7% (active) | 23% | 99% (active) | 99.3% (active) | 4% | 99% (active) | 99.7% (active) |  |  | 
16 | CC(=O)Nc1cccc2ccc(C)cc12 | 0% | 1% | -5.5% | 2% | 4% | 4.85% | 1% | 1% | -22.9% | 1% | 5% | 71.3% (active) | 1% | -1% | 23.1% | 0% | 2% | 41.8%
17 | O=C(N/N=C/c1ccccc1)c1ccc([N+](=O)[O-])cc1 | 16% | 15% | 8.6% | -3% | 6% | 7.3% | 22% | 12% | 1.15% | 12% | 19% | -1.35% | 17% | 24% | 14.9% | 15% | 18% | 1.05%
18 | O/N=C/c1cc(Cl)cc(Cl)c1O | 96% (active) | 96% (active) | 97.7% (active) | 93% (active) | 89% (active) | 95.1% (active) | 53% | 47% | 98% (active) | 80% (active) | 94% (active) | 96.7% (active) | 85% (active) | 94% (active) | 73.5% (active) | 97% (active) | 95% (active) | 97.8% (active)
19 | CCC(=O)OCN1C(=O)C=CC1=O | 11% | 99% (active) | 99% (active) | 3% | 100% (active) | 99.3% (active) | -4% | 100% (active) | 99.2% (active) | 14% | 99% (active) | 98.9% (active) | 10% | 100% (active) | 99.3% (active) | 20% | 99% (active) | 99% (active)
20 | NC(=O)/C=C/C(=O)c1c(Cl)cccc1Cl | 97% (active) | 100% (active) | 91.1% (active) | 99% (active) | 100% (active) | 92% (active) | 99% (active) | 100% (active) | 91.7% (active) | 46% | 98% (active) | 90.3% (active) | 99% (active) | 100% (active) | 88.3% (active) | 100% (active) | 100% (active) | 91% (active)
